From PubChem BioAssay (EPA / NIEHS)
Inconclusive results are not listed. The source made the active and inactive calls. Rule for the calls, unless noted: active = hit-call score of the fitted dose curve at least 0.9, where 1 is the maximum; inactive = score below 0.9.

How the values were obtained:
[1] = biological target: Bile acid receptor (Homo sapiens) (UniProt Q96RI1); assay: ATG_FXR_TRANS: Attagene TRANS-FACTORIAL HepG2 Assay for Farnesoid X Receptor (FXR) (AID 2282979; active = hit-call score of the fitted dose curve at least 0.9, where 1 is the maximum;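 note: hits raise reporter mRNA above DMSO so AC50 marks FXR activation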); settings: HepG2 Attagene TRANS FXR-GAL4 reporter transcription
Summary of the method: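 Chimeric FXR-GAL4 activity in transiently transfected human HepG2 liver cells is scored as induction of reporter mRNA after 24 h of dosing. Detection uses RT-PCR with fluorescent labelling and capillary electrophoresis, with DMSO serving as baseline.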

[2] = biological target: Oxysterols receptor LXR-alpha (Homo sapiens) (UniProt Q13133); assay: ATG_LXRa_TRANS: Attagene TRANS-FACTORIAL HepG2 Assay for human Liver X Receptor alpha (LXRa) (AID 2282980; active = hit-call score of the fitted dose curve at least 0.9, where 1 is the maximum); settings: HepG2 Attagene TRANS reporter, LXRa transactivation
Summary of the method: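 Transient HepG2 transfectants, 24 h dosing, RT-PCR/CE mRNA reporter quantitation; gain-of-signal vs DMSO.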

[3] = biological target: Transcriptional activator Myb (Homo sapiens) (UniProt P10242); assay: ATG_Myb_CIS: Attagene CIS-FACTORIAL HepG2 Assay for human Myeloblastosis (Myb) Proto-Oncogene Transcription Factor (AID 2282986); settings: HepG2 Attagene CIS-FACTORIAL Myb reporter transcription; actives raise or lower the signal
Summary of the method: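 Endogenous transcription factor activity at a Myb-responsive cis element is reported in human liver HepG2 cells after 24 h chemical treatment. Reporter mRNA is detected by RT-PCR and capillary electrophoresis fluorescence, with DMSO as baseline.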

[4] = biological target: Nuclear respiratory factor 1 (Homo sapiens) (UniProt Q16656); assay: ATG_NRF1_CIS: Attagene CIS-FACTORIAL HepG2 Assay for human Nuclear Respiratory Factor 1 (NRF1) Orphan Gene (AID 2282987); settings: HepG2 NRF1 cis-element reporter, Attagene multiplex; actives raise or lower the signal
Summary of the method: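 Human hepatoma HepG2 cells carrying transfected promoter-regulated reporter units were incubated with test chemicals for 24 h. Reporter transcripts were measured by RT-PCR plus capillary electrophoresis, and endpoints derived by bidirectional fitting with DMSO as baseline.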

[5] = ATG_NFI_CIS: Attagene CIS-FACTORIAL HepG2 Assay for human Nuclear Factor I (NFI) (AID 2282989); settings: HepG2 cis-regulatory reporter, NFI response element transcription; actives raise or lower the signal
Summary of the method: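 HepG2, transient MRTU, 24 h exposure; RNA→cDNA→PCR→FAM label→HpaI→CE fluorescence. Bidirectional fit, DMSO = baseline.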

[6] = biological target: Myc proto-oncogene protein (Homo sapiens) (UniProt P01106); assay: ATG_Myc_CIS: Attagene CIS-FACTORIAL HepG2 Assay for human Myelocytomatosis (Myc) Proto-Oncogene Transcription Factor (AID 2282990); settings: HepG2, Attagene cis-reporter transcription factor activity; actives raise or lower the signal
Summary of the method: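 HepG2, transient MRTU transfection (cis promoters, endogenous TFs); 24 h dosing; TriZol RNA → oligo(dT) RT → PCR → 6-FAM primer extension → HpaI cut → CE. Bidirectional fit vs DMSO.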

[7] = ATG_NF_kB_CIS: Attagene CIS-FACTORIAL HepG2 Assay for human Nuclear Factor Kappa B (NF-kB) (AID 2282991); settings: HepG2 Attagene cis-factorial NF-kB reporter mRNA; actives raise or lower the signal
Summary of the method: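 Multiplexed cis-reporter assay in transiently transfected HepG2. 24 h treatment; RNA isolated, RT-PCR, labelled fragments resolved by CE. DMSO baseline.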

[8] = ATG_NRF2_ARE_CIS: Attagene CIS-FACTORIAL HepG2 Assay for human Nuclear Factor Erythroid 2 Related Factor 2 (NFR2) response to Antioxidant Response Elements (ARE) (AID 2282992); settings: HepG2 Attagene ARE/NRF2 reporter, transcription factor activity; actives raise or lower the signal;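 for AC50: reporter mRNA level measured by RT-PCR and capillary electrophoresis fluorescence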
Summary of the method: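 Cis-factorial assay: transfected HepG2 reporter library, 24 h dosing, mRNA readout via RT-PCR/CE; DMSO-referenced bidirectional analysis.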

[9] = ATG_Oct_MLP_CIS: Attagene CIS-FACTORIAL HepG2 Assay for human Octamer-Binding Transcription Factor (Oct) (AID 2282993); settings: HepG2 Attagene cis-factorial Oct reporter, mRNA; actives raise or lower the signal
Summary of the method: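 Multiplexed cis-reporter assay in human liver HepG2 cells, 24 h incubation. Reporter RNA amplified and labelled, then resolved by capillary electrophoresis; DMSO serves as negative control and baseline.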

[10] = biological target: Cellular tumor antigen p53 (Homo sapiens) (UniProt P04637); assay: ATG_p53_CIS: Attagene CIS-FACTORIAL HepG2 Assay for human p53 Transcription Factor (AID 2282994); settings: HepG2 p53 cis-element reporter, Attagene mRNA; actives raise or lower the signal
Summary of the method: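 Using HepG2 hepatoma cells carrying cis-acting multiplexed reporters, mRNA induction is detected after a 24 h exposure. Gain- and loss-of-signal responses are fitted relative to DMSO-treated cells.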

[11] = biological target: Oxysterols receptor LXR-beta (Homo sapiens) (UniProt P55055); assay: ATG_LXRb_TRANS: Attagene TRANS-FACTORIAL HepG2 Assay for human Liver X Receptor beta (LXRb) (AID 2282981; active = hit-call score of the fitted dose curve at least 0.9, where 1 is the maximum); settings: HepG2 Attagene TRANS GAL4-LXRb reporter, mRNA
Summary of the method: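 Cells: HepG2, transiently transfected with GAL4-UAS reporter units plus LXRb-Gal4 fusion. Treatment: 24 h. Detection: reporter mRNA by RT-PCR, 6-FAM labelling, HpaI digestion, capillary electrophoresis.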

[12] = biological target: Hepatocyte nuclear factor 4-alpha (Homo sapiens) (UniProt P41235); assay: ATG_HNF4a_TRANS: Attagene TRANS-FACTORIAL HepG2 Assay for human Hepatocyte Nuclear Factor 4 alpha (HNF4a) (AID 2282982; active = hit-call score of the fitted dose curve at least 0.9, where 1 is the maximum); settings: HepG2 HNF4a transactivation reporter, mRNA readout
Summary of the method: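 Transfected HepG2 reporter cells are dosed for 24 h; reporter RNA is reverse-transcribed, amplified, fluorescently labelled and HpaI-digested before CE sizing. Positive-direction fit against DMSO.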

[13] = ATG_M_06_TRANS: Attagene TRANS-FACTORIAL HepG2 Assay for M06 Transcription Factor (Internal Marker) (AID 2282983; active = hit-call score of the fitted dose curve at least 0.9, where 1 is the maximum;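 note: reporter transcript level by RT-PCR then capillary electrophoresis fluorescence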); settings: HepG2 Attagene TRANS M06 internal marker reporter
Summary of the method: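 Measured by capillary electrophoresis of fluorescently labelled RT-PCR products, this endpoint reflects reporter mRNA in HepG2 cells harbouring exogenous NR-GAL4 reporter constructs after 24 h exposure, with DMSO as baseline.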

[14] = biological target: Nuclear receptor subfamily 4 group A member 2 (Homo sapiens) (UniProt P43354); assay: ATG_NURR1_TRANS: Attagene TRANS-FACTORIAL HepG2 Assay for human Nuclear Receptor Related Protein 1 (NURR1) (AID 2282985; active = hit-call score of the fitted dose curve at least 0.9, where 1 is the maximum); settings: HepG2 Attagene TRANS reporter, mRNA readout
Summary of the method: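 Cells: HepG2, transiently transfected. Exposure: 24 h. Detection: fluorescence of labelled RT-PCR products separated by capillary electrophoresis; upward fit versus DMSO.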

[15] = BSK_3C_TissueFactor: BioMAP Diversity Plus: 3C Assay for Tissue Factor Biomarker Activity (AID 2282997); settings: BioMAP 3C HUVEC, tissue factor biomarker readout; actives raise or lower the signal
Summary of the method: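 Values derive from bidirectional curve fitting against DMSO of Tissue Factor ELISA signals, taken 24 h after dosing primary human umbilical vein endothelial cells.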

[16] = BSK_3C_uPAR: BioMAP Diversity Plus: 3C Assay for Urokinase-type plasminogen activator receptor (uPAR) Biomarker Activity (AID 2282998); settings: BioMAP 3C HUVEC, uPAR biomarker ELISA; actives raise or lower the signal
Summary of the method: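 Dose primary human umbilical vein endothelial cells, incubate 24 h, measure cell-surface uPAR by ELISA, then fit the signal in both directions against the DMSO negative control.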

[17] = BSK_3C_VCAM1: BioMAP Diversity Plus: 3C Assay for Vascular cell adhesion molecule 1 (VCAM1) Biomarker Activity (AID 2282999); settings: BioMAP 3C HUVEC, VCAM1 ELISA, cytokine-stimulated; actives raise or lower the signal
Summary of the method: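 Endothelial cells from human umbilical vein are treated with test chemical. At 24 h, VCAM-1 is measured by ELISA, and responses in either direction are fitted relative to DMSO.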

[18] = ATG_M_32_TRANS: Attagene TRANS-FACTORIAL HepG2 Assay for M32 Transcription Factor (Internal Marker) (AID 2282984; active = hit-call score of the fitted dose curve at least 0.9, where 1 is the maximum;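 note: transcript level of a background control reporter unit measured by RT-PCR and capillary electrophoresis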); settings: HepG2 Attagene TRANS M32 internal marker reporter
Summary of the method: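 Using transiently transfected HepG2 cells exposed to test chemicals for 24 h, reporter transcripts are converted to labelled cDNA fragments and quantified by capillary electrophoresis. DMSO defines the activity baseline.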

[19] = biological target: Glucocorticoid receptor (Homo sapiens) (UniProt P04150); assay: ATG_GR_TRANS: Attagene TRANS-FACTORIAL HepG2 Assay for human Glucocorticoid Receptor (GR) (AID 2282978; active = hit-call score of the fitted dose curve at least 0.9, where 1 is the maximum;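 note: activators score as hits since higher reporter transcript over DMSO is fitted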); settings: HepG2 Attagene TRANS GR reporter, mRNA transcription
Summary of the method: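 Multiplexed TRANS reporter system, HepG2; 24 h exposure; RNA → oligo(dT) RT → reporter-specific PCR → 6-FAM primer extension → HpaI cut → CE fluorescence. Gain-of-signal vs DMSO.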

Measured: AC50

Bile acid receptor (Homo sapiens), sequence (Q96RI1 whole entry, looked up, the tested form may be a part): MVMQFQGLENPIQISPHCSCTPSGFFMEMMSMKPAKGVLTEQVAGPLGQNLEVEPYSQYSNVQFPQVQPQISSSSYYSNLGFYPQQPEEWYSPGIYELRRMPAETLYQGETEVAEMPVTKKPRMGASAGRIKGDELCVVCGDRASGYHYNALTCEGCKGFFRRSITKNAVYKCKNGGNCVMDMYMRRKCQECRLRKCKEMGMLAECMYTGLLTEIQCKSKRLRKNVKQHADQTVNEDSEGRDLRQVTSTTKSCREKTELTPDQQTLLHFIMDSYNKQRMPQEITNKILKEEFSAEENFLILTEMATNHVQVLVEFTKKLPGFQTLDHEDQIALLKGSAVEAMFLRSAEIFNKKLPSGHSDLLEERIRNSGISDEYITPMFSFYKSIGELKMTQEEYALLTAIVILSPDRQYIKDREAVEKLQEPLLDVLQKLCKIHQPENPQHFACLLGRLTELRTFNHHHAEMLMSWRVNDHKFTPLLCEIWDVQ
Transcriptional activator Myb (Homo sapiens), sequence (P10242 whole entry, looked up): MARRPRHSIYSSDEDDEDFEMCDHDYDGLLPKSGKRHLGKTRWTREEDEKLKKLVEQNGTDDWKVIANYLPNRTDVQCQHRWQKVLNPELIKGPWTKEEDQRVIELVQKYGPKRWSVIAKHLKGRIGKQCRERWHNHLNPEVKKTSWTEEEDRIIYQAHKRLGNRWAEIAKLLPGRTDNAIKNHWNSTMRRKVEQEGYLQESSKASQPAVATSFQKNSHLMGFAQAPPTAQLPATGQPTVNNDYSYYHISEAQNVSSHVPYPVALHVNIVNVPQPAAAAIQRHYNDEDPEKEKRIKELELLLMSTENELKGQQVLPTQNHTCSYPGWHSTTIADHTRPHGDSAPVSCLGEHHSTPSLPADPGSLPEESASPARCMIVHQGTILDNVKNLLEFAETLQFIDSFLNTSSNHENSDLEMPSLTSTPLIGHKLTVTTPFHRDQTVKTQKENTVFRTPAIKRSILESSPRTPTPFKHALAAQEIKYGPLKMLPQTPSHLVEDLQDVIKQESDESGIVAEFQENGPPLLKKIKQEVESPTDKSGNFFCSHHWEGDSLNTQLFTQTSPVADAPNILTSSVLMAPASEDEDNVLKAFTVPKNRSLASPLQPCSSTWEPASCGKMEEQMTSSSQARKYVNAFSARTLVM
Nuclear receptor subfamily 4 group A member 2 (Homo sapiens), sequence (P43354 whole entry, looked up): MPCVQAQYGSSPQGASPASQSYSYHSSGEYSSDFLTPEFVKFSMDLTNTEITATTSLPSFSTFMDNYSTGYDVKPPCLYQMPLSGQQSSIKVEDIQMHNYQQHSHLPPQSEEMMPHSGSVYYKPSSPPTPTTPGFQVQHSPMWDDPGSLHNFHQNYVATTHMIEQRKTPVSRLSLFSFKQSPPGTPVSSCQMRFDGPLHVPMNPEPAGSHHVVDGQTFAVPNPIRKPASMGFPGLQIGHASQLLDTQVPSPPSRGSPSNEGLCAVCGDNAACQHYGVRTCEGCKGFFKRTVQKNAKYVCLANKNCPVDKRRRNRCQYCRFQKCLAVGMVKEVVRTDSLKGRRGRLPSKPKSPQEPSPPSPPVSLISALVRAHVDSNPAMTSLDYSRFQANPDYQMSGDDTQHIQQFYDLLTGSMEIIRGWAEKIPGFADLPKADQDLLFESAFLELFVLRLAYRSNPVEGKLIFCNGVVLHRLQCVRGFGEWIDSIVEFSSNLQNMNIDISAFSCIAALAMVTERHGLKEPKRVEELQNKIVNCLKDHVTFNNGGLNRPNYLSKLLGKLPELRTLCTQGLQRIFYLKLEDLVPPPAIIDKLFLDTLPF
Nuclear respiratory factor 1 (Homo sapiens), sequence (Q16656 whole entry, looked up): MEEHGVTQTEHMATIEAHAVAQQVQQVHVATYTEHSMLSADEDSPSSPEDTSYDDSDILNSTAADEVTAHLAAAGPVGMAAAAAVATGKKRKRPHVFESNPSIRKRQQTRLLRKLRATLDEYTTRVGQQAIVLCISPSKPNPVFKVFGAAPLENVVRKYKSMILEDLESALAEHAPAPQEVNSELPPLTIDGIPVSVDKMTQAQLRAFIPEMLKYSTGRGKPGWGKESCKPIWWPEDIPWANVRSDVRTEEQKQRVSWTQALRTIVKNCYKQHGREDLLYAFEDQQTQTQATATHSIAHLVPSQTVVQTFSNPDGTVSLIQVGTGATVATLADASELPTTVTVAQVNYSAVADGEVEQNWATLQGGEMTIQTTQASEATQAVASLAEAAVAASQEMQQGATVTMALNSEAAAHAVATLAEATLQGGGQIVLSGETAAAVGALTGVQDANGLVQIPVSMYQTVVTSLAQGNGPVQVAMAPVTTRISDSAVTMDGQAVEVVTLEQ
Oxysterols receptor LXR-beta (Homo sapiens), sequence (P55055 whole entry, looked up, the tested form may be a part): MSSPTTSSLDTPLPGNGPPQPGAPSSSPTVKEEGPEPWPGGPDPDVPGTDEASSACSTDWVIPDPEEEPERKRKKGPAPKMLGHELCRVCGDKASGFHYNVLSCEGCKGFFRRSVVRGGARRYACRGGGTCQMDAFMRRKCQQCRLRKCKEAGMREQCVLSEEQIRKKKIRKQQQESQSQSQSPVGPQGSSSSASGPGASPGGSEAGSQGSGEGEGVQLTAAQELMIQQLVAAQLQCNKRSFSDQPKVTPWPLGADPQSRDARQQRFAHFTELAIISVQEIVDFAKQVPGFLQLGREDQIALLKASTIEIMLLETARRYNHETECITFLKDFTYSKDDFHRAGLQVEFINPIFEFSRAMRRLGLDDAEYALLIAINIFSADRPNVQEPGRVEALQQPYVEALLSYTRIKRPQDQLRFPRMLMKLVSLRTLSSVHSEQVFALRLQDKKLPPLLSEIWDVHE
Hepatocyte nuclear factor 4-alpha (Homo sapiens), sequence (P41235 whole entry, looked up): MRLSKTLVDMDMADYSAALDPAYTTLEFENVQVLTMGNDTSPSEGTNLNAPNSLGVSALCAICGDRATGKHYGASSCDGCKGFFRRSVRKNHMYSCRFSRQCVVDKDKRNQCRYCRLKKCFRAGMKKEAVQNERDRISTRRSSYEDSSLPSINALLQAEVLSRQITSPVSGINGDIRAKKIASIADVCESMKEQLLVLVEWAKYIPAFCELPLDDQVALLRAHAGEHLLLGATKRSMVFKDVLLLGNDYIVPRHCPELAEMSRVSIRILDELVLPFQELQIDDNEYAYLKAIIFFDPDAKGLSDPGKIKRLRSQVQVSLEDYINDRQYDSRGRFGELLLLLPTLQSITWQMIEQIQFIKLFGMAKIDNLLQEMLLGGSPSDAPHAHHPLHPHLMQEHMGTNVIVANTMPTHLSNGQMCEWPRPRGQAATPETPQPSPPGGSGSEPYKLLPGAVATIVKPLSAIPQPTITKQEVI
Oxysterols receptor LXR-alpha (Homo sapiens), sequence (Q13133 whole entry, looked up): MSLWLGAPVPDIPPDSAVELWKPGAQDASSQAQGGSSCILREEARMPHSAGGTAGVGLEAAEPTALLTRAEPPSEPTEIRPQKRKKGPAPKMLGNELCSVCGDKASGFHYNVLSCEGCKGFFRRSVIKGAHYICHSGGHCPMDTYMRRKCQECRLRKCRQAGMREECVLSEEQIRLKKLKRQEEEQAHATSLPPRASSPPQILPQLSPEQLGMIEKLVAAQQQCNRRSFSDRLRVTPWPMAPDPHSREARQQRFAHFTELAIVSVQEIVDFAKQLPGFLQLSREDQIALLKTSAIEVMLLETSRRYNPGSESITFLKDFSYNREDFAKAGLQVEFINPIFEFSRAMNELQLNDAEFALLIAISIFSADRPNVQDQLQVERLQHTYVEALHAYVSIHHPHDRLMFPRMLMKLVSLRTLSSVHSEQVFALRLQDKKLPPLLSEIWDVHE
Glucocorticoid receptor (Homo sapiens), sequence (P04150 whole entry, looked up): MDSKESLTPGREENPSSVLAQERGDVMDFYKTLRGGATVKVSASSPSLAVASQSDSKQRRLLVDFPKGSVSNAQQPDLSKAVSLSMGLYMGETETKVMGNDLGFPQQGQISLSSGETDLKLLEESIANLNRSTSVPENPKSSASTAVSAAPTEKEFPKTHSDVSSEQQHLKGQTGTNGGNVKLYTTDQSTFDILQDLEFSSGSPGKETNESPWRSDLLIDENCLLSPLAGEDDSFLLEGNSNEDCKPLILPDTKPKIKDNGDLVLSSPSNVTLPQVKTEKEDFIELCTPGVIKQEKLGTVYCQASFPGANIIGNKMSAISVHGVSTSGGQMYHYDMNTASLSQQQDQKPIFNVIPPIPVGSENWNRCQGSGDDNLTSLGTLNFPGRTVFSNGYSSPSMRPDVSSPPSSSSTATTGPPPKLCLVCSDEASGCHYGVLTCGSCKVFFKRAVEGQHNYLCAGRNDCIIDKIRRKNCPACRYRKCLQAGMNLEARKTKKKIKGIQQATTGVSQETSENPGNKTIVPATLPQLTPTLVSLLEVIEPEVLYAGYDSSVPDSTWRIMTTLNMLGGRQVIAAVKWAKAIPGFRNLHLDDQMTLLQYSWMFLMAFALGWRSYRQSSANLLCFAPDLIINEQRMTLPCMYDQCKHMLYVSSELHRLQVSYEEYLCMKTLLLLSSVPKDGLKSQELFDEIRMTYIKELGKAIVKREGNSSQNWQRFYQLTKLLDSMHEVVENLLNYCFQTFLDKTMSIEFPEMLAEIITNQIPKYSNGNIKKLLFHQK
Cellular tumor antigen p53 (Homo sapiens), sequence (P04637 whole entry, looked up): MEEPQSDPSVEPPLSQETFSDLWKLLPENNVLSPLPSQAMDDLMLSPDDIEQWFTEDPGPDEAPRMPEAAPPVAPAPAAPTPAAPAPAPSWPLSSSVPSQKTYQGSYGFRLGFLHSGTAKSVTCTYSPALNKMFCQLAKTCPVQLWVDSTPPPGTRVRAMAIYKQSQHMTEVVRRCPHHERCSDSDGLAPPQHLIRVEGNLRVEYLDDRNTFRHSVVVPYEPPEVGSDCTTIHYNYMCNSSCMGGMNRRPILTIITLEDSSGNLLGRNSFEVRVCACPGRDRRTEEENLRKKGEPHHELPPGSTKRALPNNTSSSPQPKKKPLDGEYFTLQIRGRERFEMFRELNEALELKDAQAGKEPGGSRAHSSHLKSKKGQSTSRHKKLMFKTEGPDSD

CCCCCC(=O)OCC
inactive: [1] | [2] | [3] | [4] | [5] | [6] | [7] | [8] | [9] | [10]

Oc1ccc(/C=C/c2cc(O)cc(O)c2)cc1
active: [14] 74.6 µM | [4] 179 µM | [7] 100 µM | [8] 24.6 µM
not listed: [3] | [18] | [19]
inactive: all other assays above

CCCCCC1=CCCC1=O
active: [8] 55.8 µM
not listed: [2] | [10] | [14] | [18] | [19]
inactive: all other assays above

Cc1cc(C)n(CO)n1
not listed: [3] | [12] | [14] | [15] | [16] | [17] | [19]
inactive: all other assays above

CC1CCC(C(C)(C)S)C(=O)C1 (stereo not given)
not listed: [15] | [16] | [17] | [19]
inactive: all other assays above

CC1=C(O)C(=O)C(C)O1 (stereo not given)
not listed: [2] | [12] | [15] | [16] | [17] | [19]
inactive: all other assays above

CC(=O)c1ccccc1O
not listed: [12] | [13] | [14] | [15] | [16] | [17] | [19]
inactive: all other assays above

CCCCOCCOC(=O)COc1ccc(Cl)cc1Cl
not listed: [1] | [2] | [9] | [11] | [15] | [16] | [17]
inactive: all other assays above

Cc1noc(NS(=O)(=O)c2ccc(N)cc2)c1C
not listed: [11] | [15] | [16] | [17] | [18] | [19]
inactive: all other assays above

Cc1ccc(S(=O)(=O)N=C=O)cc1
not listed: [1] | [2] | [11] | [15] | [16] | [17] | [18]
inactive: all other assays above

CCC(C)C(=O)OCCc1ccccc1 (stereo not given)
not listed: [2] | [14] | [15] | [16] | [17] | [18] | [19]
inactive: all other assays above

CC1(C)C(=O)N(CO)C(=O)N1CO
active: [8] 26.1 µM
not listed: [14] | [15] | [16] | [17] | [19]
inactive: all other assays above

CC(C)(O)Cc1ccccc1
inactive: [19] | [18] | [14] | [4] | [5] | [6] | [7] | [8] | [9] | [10]

CCCCC(=O)O
not listed: [2] | [7] | [15] | [16] | [17] | [19]
inactive: all other assays above

CO[Si](CCCS)(OC)OC
not listed: [1] | [2] | [11] | [13] | [15] | [16] | [17] | [18]
inactive: all other assays above

Cc1c(Cl)cccc1Cl
inactive: [19] | [13] | [3] | [4] | [5] | [6] | [7] | [8] | [9]

N#Cc1ccc(C(c2ccc(C#N)cc2)n2cncn2)cc1
inactive: [19] | [18] | [3] | [4] | [5] | [6] | [7] | [8] | [9]

C1CCSC1
not listed: [15] | [16] | [17] | [19]
inactive: all other assays above

CCOC(=O)C1=NOC(c2ccccc2)(c2ccccc2)C1
active: [8] 65.1 µM
not listed: [2] | [7] | [9] | [12] | [14] | [19]
inactive: all other assays above

CC1CCC(=O)C1=O (stereo not given)
inactive: [19] | [14] | [3] | [4] | [5] | [6] | [8] | [9]

Clc1cccnc1
not listed: [3] | [9] | [14] | [15] | [16] | [17] | [19]
inactive: all other assays above

C=C[Si](OCCOC)(OCCOC)OCCOC
not listed: [1] | [7] | [9] | [13] | [15] | [16] | [17] | [19]
inactive: all other assays above

CCc1occc(=O)c1O
inactive: [1] | [13] | [3] | [4] | [5] | [6] | [7] | [8] | [10]
